The text below walks through data of ChEMBL document CHEMBL2218924, “A broad activity screen in support of a chemogenomic map for kinase signalling research and drug discovery” (Biochem J, 2013).

For assay [1], the target named is ALK tyrosine kinase receptor (Homo sapiens) (UniProt Q9UM73). Conditions: at 10 µM.
The target of assay [2] is T1, Activin receptor type-1B (Homo sapiens) (UniProt P36896).
T1 sequence (whole entry): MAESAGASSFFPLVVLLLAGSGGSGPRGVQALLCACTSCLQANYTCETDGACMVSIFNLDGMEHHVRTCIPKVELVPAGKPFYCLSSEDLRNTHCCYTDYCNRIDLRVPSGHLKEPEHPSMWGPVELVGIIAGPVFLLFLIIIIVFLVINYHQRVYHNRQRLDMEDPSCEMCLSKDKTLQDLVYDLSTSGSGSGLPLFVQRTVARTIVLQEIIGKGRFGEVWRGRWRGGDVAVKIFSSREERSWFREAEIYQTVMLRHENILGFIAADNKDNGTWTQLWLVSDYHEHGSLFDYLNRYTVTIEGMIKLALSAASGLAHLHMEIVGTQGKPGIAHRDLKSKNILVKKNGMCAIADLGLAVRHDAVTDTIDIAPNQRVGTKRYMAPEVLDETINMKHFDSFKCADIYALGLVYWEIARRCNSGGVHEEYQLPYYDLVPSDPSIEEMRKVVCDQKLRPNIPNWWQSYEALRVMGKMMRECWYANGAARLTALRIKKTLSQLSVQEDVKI
Particulars: at 1 µM.

Assay [3] deals with T1, Activin receptor type-1B (Homo sapiens). Conditions: at 10 µM.
For assay [4], the target named is T2, AMP-activated protein kinase (AMPK) alpha-1/beta-1/gamma-1 (Homo sapiens) (UniProt P54619+Q9Y478+Q13131). Conditions: at 1 µM.
T2 sequence (P54619 whole entry): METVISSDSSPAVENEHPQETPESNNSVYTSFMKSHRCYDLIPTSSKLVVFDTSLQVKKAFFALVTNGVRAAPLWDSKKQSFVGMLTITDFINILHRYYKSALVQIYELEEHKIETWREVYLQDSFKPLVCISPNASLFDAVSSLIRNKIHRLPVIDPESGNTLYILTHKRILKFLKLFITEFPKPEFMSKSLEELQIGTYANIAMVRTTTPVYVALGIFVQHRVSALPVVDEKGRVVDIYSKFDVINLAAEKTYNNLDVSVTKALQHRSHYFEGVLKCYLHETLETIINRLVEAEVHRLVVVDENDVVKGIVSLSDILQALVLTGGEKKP
T2 sequence (Q13131 whole entry partner): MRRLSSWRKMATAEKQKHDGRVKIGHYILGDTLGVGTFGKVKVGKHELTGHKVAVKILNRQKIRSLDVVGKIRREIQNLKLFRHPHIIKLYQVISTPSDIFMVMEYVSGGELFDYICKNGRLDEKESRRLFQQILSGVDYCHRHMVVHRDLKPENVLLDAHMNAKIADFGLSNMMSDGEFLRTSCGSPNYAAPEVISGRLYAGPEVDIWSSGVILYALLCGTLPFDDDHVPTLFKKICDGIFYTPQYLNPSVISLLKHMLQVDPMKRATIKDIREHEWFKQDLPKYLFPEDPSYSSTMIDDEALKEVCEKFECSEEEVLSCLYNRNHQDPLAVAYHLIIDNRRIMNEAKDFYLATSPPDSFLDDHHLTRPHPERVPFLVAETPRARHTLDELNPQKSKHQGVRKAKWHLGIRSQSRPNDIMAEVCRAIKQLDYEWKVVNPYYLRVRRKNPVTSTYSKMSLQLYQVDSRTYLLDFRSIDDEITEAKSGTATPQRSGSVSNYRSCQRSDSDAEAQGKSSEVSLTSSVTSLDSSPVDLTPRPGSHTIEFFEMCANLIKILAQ
T2 sequence (Q9Y478 2-270 partner limits assumed): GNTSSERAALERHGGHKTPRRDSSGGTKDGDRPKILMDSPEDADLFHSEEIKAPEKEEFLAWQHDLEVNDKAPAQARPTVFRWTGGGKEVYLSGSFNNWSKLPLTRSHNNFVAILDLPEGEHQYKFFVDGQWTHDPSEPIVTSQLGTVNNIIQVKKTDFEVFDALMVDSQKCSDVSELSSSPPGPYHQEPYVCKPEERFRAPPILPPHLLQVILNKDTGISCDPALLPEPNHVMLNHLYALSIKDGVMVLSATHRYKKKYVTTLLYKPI
Assay [5] addresses T2, AMP-activated protein kinase (AMPK) alpha-1/beta-1/gamma-1 (Homo sapiens). Conditions: at 10 µM.
Assay [6] concerns the target T3, AMP-activated protein kinase, AMPK (Homo sapiens) (UniProt P54646+O43741+P54619+Q9UGJ0+Q9Y478+Q13131+Q9UGI9). Conditions: at 1 µM.
Assay [7] addresses T3, AMP-activated protein kinase, AMPK (Homo sapiens). Particulars: at 10 µM.
Assay [8] has as its target T4, NUAK family SNF1-like kinase 1 (Homo sapiens) (UniProt O60285).
T4 sequence (whole entry): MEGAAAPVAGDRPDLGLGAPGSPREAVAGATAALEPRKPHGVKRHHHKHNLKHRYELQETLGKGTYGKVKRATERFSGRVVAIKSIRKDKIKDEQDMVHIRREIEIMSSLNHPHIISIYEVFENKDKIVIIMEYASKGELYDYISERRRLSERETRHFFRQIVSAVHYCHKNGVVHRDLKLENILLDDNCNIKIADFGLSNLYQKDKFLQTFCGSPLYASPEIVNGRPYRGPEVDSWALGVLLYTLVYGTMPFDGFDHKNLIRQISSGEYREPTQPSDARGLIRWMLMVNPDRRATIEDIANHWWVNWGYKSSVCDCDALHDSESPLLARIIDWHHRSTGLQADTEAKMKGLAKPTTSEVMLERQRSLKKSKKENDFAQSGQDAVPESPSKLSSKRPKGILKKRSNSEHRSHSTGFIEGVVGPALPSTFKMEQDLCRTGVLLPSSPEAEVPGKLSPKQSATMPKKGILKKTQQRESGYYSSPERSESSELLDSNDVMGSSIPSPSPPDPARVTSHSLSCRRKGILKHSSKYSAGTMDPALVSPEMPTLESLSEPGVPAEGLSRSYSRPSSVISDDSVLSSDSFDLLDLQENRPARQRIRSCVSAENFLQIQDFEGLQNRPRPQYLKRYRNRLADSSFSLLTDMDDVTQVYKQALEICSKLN
Particulars: at 1 µM.

The target of assay [9] is T4, NUAK family SNF1-like kinase 1 (Homo sapiens). Conditions: at 10 µM.
Assay [10] concerns the target T5, Mitogen-activated protein kinase kinase kinase 5 (Homo sapiens) (UniProt Q99683).
T5 sequence (whole entry): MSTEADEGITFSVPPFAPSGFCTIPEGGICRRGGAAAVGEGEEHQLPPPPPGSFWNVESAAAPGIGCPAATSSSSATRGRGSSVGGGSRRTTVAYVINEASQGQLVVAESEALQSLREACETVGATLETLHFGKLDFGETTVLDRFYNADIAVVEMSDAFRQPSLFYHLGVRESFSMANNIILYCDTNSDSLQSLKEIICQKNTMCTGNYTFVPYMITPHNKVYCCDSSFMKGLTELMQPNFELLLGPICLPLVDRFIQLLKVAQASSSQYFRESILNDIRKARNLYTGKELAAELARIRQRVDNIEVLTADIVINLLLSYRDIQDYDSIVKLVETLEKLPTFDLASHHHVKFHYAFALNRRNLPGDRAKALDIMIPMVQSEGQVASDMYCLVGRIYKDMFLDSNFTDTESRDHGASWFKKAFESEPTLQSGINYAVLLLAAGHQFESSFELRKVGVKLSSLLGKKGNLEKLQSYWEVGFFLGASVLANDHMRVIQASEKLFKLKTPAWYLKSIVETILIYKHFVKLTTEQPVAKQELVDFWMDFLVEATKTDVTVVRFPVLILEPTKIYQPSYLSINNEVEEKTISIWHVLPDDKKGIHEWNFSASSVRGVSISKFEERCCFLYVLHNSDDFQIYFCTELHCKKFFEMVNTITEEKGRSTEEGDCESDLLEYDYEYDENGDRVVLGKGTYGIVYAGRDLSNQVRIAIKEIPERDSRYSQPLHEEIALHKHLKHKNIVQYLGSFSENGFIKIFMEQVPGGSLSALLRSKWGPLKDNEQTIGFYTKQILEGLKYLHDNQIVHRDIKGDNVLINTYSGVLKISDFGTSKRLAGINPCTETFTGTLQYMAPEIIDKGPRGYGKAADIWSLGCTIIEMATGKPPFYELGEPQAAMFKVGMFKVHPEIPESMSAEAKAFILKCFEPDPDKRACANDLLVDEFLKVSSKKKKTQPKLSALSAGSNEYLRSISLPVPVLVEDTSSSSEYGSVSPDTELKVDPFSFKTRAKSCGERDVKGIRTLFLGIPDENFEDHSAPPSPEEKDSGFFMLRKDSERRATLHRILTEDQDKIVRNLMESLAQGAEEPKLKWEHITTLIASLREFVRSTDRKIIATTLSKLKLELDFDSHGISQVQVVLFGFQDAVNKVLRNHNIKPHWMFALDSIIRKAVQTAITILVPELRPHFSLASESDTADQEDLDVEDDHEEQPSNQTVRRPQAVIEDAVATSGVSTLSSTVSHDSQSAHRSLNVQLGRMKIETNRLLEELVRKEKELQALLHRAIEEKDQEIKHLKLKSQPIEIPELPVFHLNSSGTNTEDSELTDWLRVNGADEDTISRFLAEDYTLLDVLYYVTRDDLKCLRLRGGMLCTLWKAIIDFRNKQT
Conditions: at 1 µM.

In assay [11] the target is Platelet-derived growth factor receptor beta (Homo sapiens) (UniProt P09619). Conditions: at 1 µM.
Chain of Platelet-derived growth factor receptor beta (Homo sapiens) (P09619 whole entry): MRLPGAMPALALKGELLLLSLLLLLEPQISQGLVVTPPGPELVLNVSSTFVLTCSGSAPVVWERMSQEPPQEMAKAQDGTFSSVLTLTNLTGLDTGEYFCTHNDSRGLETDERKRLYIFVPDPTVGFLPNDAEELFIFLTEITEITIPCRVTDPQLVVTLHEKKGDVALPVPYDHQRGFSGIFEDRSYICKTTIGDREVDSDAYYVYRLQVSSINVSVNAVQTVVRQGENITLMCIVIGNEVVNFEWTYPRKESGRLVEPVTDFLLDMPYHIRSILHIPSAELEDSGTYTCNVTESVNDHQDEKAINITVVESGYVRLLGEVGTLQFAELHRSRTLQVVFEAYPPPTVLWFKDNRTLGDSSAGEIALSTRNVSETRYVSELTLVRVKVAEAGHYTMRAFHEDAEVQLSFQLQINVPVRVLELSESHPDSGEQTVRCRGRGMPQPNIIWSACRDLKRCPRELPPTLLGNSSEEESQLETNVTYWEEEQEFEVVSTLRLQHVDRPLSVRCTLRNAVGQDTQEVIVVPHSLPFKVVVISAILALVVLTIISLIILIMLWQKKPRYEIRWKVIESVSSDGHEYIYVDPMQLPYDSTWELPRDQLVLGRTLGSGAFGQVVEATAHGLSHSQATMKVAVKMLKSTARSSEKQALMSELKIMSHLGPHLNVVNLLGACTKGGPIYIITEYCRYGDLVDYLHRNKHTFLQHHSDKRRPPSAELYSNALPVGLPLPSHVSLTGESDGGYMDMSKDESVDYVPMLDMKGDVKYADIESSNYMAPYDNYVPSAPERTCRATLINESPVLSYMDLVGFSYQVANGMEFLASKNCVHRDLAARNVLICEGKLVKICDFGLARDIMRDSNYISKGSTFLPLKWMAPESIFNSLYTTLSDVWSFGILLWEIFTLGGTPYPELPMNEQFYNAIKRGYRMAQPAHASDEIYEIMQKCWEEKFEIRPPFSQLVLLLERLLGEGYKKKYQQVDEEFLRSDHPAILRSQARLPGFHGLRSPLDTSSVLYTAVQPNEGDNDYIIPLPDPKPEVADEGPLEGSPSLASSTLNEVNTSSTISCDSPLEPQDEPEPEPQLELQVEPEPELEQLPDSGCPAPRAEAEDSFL
Assay [12] has the same target. Conditions: at 10 µM.
Assay [13] has as its target cAMP-dependent protein kinase catalytic subunit alpha (Homo sapiens) (UniProt P17612). Conditions: at 1 µM.
Assay [14] has the same target. Conditions: at 10 µM.
Assay [15] has as its target RAC-gamma serine/threonine-protein kinase (Homo sapiens) (UniProt Q9Y243). Conditions: at 1 µM.
Assay [16] shares this target. Conditions: at 10 µM.
Assay [17] deals with Platelet-derived growth factor receptor alpha (Homo sapiens) (UniProt P16234). Conditions: at 1 µM.
Chain of Platelet-derived growth factor receptor alpha (Homo sapiens) (P16234 whole entry): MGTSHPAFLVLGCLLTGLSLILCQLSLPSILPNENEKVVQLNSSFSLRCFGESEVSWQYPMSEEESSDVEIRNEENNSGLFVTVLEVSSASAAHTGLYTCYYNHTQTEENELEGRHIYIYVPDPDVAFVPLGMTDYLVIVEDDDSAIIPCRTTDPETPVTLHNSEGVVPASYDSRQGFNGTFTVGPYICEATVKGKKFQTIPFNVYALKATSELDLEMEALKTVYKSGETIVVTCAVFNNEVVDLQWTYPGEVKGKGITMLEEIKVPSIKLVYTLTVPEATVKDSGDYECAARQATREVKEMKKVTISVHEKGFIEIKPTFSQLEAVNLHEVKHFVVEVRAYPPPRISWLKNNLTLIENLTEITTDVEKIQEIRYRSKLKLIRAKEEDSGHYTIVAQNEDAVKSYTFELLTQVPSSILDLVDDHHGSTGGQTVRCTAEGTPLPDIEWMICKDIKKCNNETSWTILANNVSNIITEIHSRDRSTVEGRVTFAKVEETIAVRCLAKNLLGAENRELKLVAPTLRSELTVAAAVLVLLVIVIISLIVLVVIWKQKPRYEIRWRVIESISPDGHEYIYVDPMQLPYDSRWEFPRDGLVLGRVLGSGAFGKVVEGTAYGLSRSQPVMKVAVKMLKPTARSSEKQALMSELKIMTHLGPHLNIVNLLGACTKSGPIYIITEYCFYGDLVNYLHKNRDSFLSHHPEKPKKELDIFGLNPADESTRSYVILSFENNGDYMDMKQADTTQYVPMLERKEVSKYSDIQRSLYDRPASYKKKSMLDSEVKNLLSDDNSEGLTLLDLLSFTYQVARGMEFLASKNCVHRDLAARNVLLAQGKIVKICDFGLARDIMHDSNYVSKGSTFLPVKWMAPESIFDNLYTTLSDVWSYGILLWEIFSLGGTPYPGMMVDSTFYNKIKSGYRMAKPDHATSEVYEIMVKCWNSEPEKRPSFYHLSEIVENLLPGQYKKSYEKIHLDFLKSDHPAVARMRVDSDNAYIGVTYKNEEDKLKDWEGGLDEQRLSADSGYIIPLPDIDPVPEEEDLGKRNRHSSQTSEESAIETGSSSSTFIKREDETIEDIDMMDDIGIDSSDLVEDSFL
Assay [18] shares this target. Conditions: at 10 µM.
Assay [19] addresses T6, 3-phosphoinositide-dependent protein kinase 1 (Homo sapiens) (UniProt O15530).
T6 sequence (whole entry): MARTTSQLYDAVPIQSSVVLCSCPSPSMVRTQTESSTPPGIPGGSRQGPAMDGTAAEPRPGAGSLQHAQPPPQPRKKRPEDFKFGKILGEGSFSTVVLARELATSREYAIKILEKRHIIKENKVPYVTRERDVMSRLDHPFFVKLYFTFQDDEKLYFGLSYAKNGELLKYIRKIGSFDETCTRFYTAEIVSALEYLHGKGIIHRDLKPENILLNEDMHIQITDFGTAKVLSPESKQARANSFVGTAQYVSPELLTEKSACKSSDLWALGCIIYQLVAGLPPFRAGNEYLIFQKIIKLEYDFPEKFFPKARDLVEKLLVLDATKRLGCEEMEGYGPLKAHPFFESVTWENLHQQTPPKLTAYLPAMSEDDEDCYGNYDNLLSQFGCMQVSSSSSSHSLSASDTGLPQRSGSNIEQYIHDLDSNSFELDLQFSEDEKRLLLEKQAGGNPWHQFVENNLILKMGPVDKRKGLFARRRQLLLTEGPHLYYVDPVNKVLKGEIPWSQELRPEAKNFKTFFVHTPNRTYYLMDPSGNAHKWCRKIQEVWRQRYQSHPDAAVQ
Conditions: at 1 µM.

The target of assay [20] is T6, 3-phosphoinositide-dependent protein kinase 1 (Homo sapiens). Particulars: at 10 µM.

Chain of ALK tyrosine kinase receptor (Homo sapiens) (Q9UM73 19-1620 limits assumed): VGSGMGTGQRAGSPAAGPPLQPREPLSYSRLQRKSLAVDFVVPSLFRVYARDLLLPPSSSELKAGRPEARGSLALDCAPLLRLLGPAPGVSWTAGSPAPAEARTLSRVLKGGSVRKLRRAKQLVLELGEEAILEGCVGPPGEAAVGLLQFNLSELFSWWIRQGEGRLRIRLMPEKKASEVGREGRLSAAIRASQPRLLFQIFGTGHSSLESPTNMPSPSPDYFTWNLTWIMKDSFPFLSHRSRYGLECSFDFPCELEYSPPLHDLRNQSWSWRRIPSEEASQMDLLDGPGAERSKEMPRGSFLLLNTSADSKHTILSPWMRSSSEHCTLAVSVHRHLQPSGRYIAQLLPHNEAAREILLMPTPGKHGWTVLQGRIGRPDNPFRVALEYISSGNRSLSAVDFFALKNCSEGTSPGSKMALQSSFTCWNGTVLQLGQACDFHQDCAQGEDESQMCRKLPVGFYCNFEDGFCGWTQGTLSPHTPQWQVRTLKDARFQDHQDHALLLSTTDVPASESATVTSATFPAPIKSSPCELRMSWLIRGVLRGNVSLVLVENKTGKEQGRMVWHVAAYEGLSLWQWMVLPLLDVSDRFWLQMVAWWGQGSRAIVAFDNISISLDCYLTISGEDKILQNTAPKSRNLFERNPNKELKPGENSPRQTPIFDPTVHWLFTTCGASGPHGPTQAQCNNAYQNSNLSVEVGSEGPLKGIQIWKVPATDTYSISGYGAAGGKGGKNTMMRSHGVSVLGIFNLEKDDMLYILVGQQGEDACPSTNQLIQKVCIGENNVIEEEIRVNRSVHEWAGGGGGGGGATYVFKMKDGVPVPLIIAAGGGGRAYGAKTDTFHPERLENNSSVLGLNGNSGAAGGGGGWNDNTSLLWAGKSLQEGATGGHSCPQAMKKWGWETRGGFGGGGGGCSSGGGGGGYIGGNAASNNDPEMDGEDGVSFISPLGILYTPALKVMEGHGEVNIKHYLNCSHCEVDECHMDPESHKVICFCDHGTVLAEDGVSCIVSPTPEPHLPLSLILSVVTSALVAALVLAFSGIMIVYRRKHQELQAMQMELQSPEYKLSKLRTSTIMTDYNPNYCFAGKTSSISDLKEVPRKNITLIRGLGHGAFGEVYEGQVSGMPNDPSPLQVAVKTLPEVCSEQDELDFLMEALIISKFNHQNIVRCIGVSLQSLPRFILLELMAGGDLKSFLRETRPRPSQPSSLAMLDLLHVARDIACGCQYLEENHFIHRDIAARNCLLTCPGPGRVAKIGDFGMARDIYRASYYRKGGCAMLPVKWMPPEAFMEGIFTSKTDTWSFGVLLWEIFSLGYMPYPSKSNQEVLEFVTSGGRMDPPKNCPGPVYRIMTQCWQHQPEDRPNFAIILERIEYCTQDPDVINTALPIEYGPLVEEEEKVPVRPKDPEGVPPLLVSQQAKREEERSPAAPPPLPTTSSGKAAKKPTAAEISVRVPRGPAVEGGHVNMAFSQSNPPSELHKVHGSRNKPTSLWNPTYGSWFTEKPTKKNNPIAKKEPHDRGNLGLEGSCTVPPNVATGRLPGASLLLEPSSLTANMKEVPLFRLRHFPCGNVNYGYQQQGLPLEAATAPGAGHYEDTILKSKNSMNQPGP

On to `O=C1C(Cl)=C(N2C(=O)CCC2=O)C(=O)c2ccccc21`, for which the residual activity in assay [1] was determined as 58%; in assay [2] it was 101%; in [3], 121%; in [4], 95%; in [5], 91%; in [6], 99%. Also, the residual activity in assay [7] was determined as 101%; in assay [8], 96%; in assay [9], 84%; in assay [10], 89%; in [11], 95%; in assay [12] it was 93%. Moreover, the residual activity in [13] was found to be 95%; in assay [14], 84%; in assay [15], 89%; in assay [16] it was 87%.

On to `N#Cc1c(NC(=O)c2cccc3ccccc23)sc2c1CCCC2`, for which the residual activity was determined as 91% in assay [1]; 87% in assay [2]; 93% in [3]; 86% in assay [4]; 97% in assay [5]; 98% in assay [6]. Also, the residual activity is 92% in assay [9]; 88% in assay [10]; 92% in assay [12]; 91% in assay [14]; 81% in [16].

On to `O=C1NC(=O)c2c1c1c3ccccc3[nH]c1n1cncc21`, for which the residual activity in assay [1] is 48%; in assay [2], 97%; in assay [4], 49%; in [5], 34%; in assay [6], 38%; in assay [7], 29%. Also, the residual activity in assay [8] came to 15%; in assay [9], 13%; in assay [10], 99%; in assay [17] it was 96%; in assay [18], 92%; in [11], 88%. The residual activity is 92% in [12]; 56% in assay [19]; 39% in [20]; 82% in assay [13]; 88% in assay [14]; 84% in [15]. The residual activity in [16] came out at 64%.

Turning to `O=C1NC(=O)C(c2cn(CCCO)c3ncccc23)=C1c1cnccn1`, the residual activity came to 67% in [1]; 83% in assay [2]; 92% in [4]; 75% in [5]; 94% in assay [6]; 80% in [7]. Besides, the residual activity turned out to be 62% in assay [8]; 50% in [9]; 78% in assay [10]; 96% in assay [12]; 98% in [15]; 89% in assay [16].

Regarding `COc1ccc2c(c1)c(C1=C(c3c[nH]c4ccccc34)C(=O)NC1=O)cn2CCCN(C)C`, the residual activity in assay [1] turned out to be 64%; in assay [3], 47%; in assay [4], 52%; in [5], 11%; in [6], 38%; in [7], 5%. The residual activity in [8] worked out at 37%; in assay [9] it was 10%; in [17] it was 106%; in [18], 66%; in assay [12] it was 63%; in [19], 62%. Besides, the residual activity in assay [20] is 14%; in assay [13] it was 37%; in [14], 17%; in assay [15], 30%; in assay [16], 9%.

`Nc1ncnc2[nH]nc(Nc3ccc(F)cc3)c12`: the residual activity in assay [1] is 67%; in [2], 114%; in assay [3] it was 77%; in assay [4], 100%; in assay [5], 69%; in [6], 99%. In addition, the residual activity in assay [7] was 65%; in assay [8] it was 98%; in assay [9], 90%; in [17] it was 105%; in [18] it was 111%; in assay [11], 107%. For the same molecule, the residual activity was determined as 109% in assay [12]; 92% in assay [19]; 40% in assay [20]; 77% in [14]; 71% in [16].
